Columns and labels:
Experiment in all cases: log2 ratio of Biotin-Ahx-Ub-VS probe labelling (fragment/DMSO); higher = less target engagement (more negative = stronger competition), active = hit call of the paper (q ≤ 0.05, log2 ratio ≤ -1)
Conditions in all cases: compound concentration: 200 uM; treatment time: 3 h
[1] = target: USP34 (UniProt Q70CQ2)
Method in brief: (§1)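 HEK293T lysate in Tris/CHAPS/IGEPAL buffer with protease inhibitors (495 µg per sample) was given fragment at 200 µM or vehicle for 3 h, in triplicate. It then received Biotin-Ahx-Ub-VS at 0.5 µM final for 1 h. Labelled DUBs were NeutrAvidin-enriched, digested with LysC and trypsin, and run by diaPASEF LC-MS/MS. Values are average log2 fragment/vehicle ratios by unpaired t-test on global-median-normalised Spectronaut quantities of proteins with ≥2 unique peptides.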

[2] = target: T1, USP36 (UniProt Q9P275)
T1 sequence (whole entry): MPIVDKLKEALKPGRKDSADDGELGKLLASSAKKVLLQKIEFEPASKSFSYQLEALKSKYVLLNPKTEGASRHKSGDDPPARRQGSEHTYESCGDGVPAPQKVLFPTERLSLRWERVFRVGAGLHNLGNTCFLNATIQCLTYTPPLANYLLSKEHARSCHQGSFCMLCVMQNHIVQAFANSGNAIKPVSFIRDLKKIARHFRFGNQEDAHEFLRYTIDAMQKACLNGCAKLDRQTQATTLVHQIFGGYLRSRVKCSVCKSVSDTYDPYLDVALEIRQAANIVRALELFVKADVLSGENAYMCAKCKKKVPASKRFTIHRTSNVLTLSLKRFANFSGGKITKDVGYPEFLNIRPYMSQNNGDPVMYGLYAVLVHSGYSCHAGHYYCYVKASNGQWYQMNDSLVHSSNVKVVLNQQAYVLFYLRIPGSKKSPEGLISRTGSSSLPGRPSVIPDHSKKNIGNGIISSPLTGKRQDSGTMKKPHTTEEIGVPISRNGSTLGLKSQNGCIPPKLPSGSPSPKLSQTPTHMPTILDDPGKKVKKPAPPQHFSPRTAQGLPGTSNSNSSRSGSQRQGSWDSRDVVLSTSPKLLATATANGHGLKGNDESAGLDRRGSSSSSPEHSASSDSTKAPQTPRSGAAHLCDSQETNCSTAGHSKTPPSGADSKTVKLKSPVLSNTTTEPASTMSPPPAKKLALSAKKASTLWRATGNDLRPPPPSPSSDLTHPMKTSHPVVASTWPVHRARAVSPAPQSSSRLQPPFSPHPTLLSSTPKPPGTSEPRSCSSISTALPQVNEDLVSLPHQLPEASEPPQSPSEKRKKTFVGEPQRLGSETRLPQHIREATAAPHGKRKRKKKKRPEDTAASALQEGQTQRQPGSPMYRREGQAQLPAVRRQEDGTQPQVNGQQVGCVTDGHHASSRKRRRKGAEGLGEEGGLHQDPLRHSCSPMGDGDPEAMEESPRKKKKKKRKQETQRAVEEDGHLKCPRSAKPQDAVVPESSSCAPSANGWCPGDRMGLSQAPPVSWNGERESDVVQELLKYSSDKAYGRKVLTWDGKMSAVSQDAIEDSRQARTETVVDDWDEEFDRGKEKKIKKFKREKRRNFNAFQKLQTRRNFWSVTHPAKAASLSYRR
Method in brief: as §1

[3] = target: T2, USP38 (UniProt Q8NB14)
T2 sequence (whole entry): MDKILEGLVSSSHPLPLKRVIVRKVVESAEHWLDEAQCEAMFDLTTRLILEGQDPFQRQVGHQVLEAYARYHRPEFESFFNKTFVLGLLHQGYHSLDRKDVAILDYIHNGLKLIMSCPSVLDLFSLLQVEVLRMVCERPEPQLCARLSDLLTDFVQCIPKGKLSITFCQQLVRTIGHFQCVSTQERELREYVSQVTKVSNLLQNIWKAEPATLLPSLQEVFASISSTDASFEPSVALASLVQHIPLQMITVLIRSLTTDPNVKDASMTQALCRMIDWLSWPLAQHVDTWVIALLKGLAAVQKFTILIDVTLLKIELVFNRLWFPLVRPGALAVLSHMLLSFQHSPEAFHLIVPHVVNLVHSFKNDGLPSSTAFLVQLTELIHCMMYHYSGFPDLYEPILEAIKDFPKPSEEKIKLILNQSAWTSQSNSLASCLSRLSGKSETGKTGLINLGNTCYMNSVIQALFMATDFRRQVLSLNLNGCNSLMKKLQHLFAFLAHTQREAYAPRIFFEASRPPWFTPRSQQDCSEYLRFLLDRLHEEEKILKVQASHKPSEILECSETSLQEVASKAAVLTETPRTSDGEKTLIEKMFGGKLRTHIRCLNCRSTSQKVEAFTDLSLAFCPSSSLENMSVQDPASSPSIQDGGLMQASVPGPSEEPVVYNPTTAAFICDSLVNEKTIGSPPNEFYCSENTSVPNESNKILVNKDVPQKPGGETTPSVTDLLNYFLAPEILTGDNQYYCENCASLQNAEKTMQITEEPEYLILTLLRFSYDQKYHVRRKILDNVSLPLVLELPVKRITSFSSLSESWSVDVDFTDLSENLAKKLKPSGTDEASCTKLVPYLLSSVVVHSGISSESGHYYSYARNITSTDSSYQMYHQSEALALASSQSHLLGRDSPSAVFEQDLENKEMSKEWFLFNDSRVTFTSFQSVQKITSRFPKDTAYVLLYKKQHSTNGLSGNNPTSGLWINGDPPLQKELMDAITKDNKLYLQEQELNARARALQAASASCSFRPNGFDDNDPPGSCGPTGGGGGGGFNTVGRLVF
Method in brief: as §1

[4] = target: T3, USP39 (UniProt Q53GS9)
T3 sequence (whole entry): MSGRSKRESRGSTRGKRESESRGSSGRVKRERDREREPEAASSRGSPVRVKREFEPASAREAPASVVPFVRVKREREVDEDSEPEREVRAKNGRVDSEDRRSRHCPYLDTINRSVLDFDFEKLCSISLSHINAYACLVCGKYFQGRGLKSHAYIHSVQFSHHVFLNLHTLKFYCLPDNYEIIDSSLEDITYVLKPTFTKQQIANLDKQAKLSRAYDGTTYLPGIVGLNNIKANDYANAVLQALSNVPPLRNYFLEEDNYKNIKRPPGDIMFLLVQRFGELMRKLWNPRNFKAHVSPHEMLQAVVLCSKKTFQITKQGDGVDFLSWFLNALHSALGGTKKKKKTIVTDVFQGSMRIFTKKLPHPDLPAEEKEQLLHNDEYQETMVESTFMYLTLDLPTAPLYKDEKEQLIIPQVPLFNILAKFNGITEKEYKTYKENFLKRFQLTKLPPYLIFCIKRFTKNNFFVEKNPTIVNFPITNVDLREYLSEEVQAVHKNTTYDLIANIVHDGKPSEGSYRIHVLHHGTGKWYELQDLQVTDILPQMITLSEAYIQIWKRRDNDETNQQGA
Method in brief: as §1

[5] = target: T4, USP4 (UniProt Q13107)
T4 sequence (whole entry): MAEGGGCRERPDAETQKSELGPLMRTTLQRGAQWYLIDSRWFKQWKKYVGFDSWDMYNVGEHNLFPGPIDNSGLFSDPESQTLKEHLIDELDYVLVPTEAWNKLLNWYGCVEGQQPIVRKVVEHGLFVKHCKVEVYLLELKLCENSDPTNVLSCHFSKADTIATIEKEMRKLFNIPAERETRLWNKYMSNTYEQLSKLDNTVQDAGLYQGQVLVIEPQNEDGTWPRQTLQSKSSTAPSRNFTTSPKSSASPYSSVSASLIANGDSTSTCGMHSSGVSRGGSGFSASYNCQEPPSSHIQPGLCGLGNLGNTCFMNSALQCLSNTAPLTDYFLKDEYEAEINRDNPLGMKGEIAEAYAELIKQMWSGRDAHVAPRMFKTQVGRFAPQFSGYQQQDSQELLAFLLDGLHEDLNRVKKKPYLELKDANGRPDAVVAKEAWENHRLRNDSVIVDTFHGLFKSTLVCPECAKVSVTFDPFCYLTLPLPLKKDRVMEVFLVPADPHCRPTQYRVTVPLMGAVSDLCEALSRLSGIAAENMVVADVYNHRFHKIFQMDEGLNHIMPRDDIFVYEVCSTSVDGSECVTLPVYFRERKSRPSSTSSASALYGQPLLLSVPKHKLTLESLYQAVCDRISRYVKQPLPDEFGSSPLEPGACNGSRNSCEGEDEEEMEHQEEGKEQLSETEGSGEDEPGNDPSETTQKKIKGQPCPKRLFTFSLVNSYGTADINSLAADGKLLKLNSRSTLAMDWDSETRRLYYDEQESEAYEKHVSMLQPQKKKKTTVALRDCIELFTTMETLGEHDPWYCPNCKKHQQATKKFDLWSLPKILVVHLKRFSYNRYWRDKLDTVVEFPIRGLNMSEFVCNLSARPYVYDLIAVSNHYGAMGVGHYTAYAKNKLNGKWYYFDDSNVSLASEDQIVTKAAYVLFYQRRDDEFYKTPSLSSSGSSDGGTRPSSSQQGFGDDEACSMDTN
Method in brief: as §1

Measured: log2 ratio of Biotin-Ahx-Ub-VS probe labelling

USP34, sequence (Q70CQ2 whole entry, the tested form may be a part): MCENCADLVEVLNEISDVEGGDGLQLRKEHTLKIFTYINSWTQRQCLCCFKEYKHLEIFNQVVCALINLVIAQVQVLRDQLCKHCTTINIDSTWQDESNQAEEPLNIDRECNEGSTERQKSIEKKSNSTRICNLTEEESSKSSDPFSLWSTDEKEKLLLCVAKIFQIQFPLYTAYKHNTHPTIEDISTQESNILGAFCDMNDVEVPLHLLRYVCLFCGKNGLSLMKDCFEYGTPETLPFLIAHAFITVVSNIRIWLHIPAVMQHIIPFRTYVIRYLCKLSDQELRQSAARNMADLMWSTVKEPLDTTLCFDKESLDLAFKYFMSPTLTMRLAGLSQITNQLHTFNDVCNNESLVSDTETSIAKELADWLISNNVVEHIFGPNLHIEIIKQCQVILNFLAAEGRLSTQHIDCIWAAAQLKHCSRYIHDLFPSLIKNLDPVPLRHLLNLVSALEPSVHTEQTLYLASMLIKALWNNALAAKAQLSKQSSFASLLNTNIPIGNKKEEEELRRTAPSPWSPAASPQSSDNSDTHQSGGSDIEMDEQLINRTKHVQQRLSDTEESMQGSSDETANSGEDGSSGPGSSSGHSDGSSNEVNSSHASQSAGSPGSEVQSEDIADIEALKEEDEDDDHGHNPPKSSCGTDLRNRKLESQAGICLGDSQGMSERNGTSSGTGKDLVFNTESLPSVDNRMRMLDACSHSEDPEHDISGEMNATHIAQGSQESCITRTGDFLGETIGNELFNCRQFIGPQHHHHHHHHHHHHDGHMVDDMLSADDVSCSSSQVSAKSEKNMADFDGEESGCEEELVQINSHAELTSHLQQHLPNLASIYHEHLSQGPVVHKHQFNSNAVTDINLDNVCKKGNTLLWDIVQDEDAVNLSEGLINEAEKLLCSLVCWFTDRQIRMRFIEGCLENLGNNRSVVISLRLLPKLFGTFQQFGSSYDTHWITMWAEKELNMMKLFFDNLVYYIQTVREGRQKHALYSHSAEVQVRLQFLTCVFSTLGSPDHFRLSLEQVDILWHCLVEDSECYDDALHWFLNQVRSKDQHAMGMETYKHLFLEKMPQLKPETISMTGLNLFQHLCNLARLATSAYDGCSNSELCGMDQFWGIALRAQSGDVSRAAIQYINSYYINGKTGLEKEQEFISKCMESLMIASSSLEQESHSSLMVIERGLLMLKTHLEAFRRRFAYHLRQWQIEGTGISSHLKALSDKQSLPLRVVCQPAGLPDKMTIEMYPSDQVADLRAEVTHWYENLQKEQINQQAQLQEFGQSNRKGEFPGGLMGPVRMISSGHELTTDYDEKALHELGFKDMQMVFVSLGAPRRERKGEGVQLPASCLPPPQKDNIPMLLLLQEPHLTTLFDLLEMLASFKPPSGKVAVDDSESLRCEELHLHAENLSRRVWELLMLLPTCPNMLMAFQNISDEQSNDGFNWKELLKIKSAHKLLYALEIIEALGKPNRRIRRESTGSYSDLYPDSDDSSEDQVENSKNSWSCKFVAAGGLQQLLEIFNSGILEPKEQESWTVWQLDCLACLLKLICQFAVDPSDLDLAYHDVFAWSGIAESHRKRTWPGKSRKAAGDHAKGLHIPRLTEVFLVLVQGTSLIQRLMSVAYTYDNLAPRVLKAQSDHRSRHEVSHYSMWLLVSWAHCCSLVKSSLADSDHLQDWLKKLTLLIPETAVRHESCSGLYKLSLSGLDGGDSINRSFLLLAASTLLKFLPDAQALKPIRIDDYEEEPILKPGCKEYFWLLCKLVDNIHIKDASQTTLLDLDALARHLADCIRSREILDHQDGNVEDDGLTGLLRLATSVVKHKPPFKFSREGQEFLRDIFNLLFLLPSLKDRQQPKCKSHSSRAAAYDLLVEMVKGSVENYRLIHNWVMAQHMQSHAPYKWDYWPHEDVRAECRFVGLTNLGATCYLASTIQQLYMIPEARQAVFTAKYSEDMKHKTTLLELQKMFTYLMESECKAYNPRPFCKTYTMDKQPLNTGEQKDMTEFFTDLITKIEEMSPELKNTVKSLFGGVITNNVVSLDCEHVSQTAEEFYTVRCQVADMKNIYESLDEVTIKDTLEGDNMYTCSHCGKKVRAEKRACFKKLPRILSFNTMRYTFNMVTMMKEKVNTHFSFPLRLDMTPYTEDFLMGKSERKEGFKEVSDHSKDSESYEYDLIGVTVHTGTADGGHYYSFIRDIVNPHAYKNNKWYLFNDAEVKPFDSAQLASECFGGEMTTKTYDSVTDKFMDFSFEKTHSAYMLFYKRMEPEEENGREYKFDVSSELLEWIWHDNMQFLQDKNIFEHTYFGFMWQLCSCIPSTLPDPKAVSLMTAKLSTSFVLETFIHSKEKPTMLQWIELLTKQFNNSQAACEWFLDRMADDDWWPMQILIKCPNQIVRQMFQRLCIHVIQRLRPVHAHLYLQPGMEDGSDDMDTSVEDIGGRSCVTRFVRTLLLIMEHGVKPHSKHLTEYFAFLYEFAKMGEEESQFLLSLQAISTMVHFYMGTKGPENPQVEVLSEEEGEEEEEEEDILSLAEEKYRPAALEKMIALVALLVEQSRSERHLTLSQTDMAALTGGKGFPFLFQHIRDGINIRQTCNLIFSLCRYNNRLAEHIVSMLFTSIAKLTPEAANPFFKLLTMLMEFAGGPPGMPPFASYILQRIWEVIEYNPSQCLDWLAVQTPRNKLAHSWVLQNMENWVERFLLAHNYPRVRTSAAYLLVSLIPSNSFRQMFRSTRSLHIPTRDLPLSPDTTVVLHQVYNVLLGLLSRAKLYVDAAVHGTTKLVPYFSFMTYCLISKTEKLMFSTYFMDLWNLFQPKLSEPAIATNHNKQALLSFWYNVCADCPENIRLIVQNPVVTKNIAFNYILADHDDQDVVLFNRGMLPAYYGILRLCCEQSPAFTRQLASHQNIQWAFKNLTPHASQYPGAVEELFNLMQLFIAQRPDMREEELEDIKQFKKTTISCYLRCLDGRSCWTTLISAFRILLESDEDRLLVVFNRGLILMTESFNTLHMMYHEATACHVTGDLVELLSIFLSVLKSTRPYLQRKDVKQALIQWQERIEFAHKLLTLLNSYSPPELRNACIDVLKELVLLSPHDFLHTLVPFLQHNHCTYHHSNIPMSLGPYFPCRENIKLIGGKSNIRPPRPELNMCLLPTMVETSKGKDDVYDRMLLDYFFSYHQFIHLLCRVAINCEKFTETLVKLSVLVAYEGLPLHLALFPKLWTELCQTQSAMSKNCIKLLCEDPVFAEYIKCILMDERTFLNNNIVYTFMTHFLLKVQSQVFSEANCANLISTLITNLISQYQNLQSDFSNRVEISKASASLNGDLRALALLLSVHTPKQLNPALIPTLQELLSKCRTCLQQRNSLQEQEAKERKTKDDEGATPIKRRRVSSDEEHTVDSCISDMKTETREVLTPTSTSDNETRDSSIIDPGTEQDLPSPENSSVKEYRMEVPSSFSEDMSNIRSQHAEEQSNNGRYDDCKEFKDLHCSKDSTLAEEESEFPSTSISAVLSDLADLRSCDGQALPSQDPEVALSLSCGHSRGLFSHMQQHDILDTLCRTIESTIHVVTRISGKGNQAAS

O=C(CCl)N1CCN(c2nc3ccccc3o2)CC1
inactive: [1] -0.0431 | [2] -0.047 | [3] -0.41 | [4] -0.00936 | [5] -0.445

— the supplement of paper PMC11732987, “Enantioselective OTUD7B fragment discovery through chemoproteomics screening and high-throughput optimisation” (Communications Chemistry, 2025)
